FMDV antiviral: High Throughput Screening for Foot and Mouth Disease Virus Antivirals; FMDV antiviral cell-based qHTS; Potency, µM (doses to about 57.9 µM), without a hit: at the highest dose activity change, negative = inhibition, hits mostly inhibitors; 410,000 tested, 1.2% active; AID 1159524, 2015; calls by dose curve; tested in HEK293T cells; further: read-out not given here; potency means the concentration at half of the fitted maximal effect; nearly all actives have a fitted effect of over 45% in size
HCV inh: qHTS Assay for Inhibitors of Hepatitis C Virus (HCV); Huh7.5.1 HCVcc-Cre infection, luciferase reporter, 44 h; Potency, µM (highest dose often 41.8 µM), without a hit: at the highest dose activity change, negative = inhibition, most hits filed as inhibitors; 340,000 tested, 3.4% active; active means well fitted inhibition curve with a large enough effect; inconclusive means small, poorly fitted or top-dose-only effect, or another doubt; inactive means no such curve, though single readings can be large or run the other way; further: potency means the concentration at half of the fitted maximal effect
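Cells (1,000/well) were plated 4 h before compound, then infected with HCVcc-Cre virus (~0.5 moi). After 44 h further culture, infection was read as luciferase luminescence following a 15 min substrate incubation at room temperature.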
HCMV antiviral: qHTS Assay for inhibitors of the human cytomegalovirus (HCMV); HFF cells, HCMV-luciferase reporter, 72 h; active compounds read low; 410,000 tested, 4.5% active; activity change, negative = inhibition, % at 57.5 µM; in the data active means activity change below about -60%; inconclusive means no clear call, values can overlap the other calls; inactive means above about -39%
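HFF cells seeded 16 h at 37C, treated with compounds, infected with luciferase-reporter HCMV at MOI 1 PFU/cell; luciferase read at 72 h post infection, normalized to buffer-only and Salinomycin controls.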
LASV entry inh: qHTS for Inhibitors of binding or entry into cells for Lassa Virus | 300,000 tested, 1.2% active | Lassa virus pseudotype entry inhibition, cell reporter | Potency, µM (series often up to 37.9 µM), inactives show top-dose activity change, negative = inhibition, actives largely listed as inhibitors; calls by dose curve; tested in HEK293 cells; further: potency means the concentration at half of the fitted maximal effect; nearly all actives have a fitted effect of over 50% in size
Marburg entry inh: qHTS for inhibitors of binding or entry into cells for Marburg Virus | Potency, µM (titrated, usually from 37.8 µM), for inactives: at the top dose activity change, negative = inhibition, usual class: inhibitors | 300,000 tested, 1.8% active | AID 540276, 2011 | Marburg virus pseudotyped entry inhibition, cell reporter; calls by dose curve; tested in HEK293 cells; further: potency means the concentration at half of the fitted maximal effect
Numbers without * were called inactive; ? = inconclusive; nt = not tested or not shown; [ ] = remark or other dose. This is a sample that favours compounds with a hit; in the whole collection about 7.9% have one here. On the % scale 0 is the no-effect control and ±100 the full control effect.

SMILES	FMDV antiviral	HCV inh	HCMV antiviral	LASV entry inh	Marburg entry inh
CCOC(=O)c1ccc(N=c2sc(C(=O)OC)cc(=O)n2Cc2ccco2)cc1	0%	22µM*	-27	?	?
COC(=O)c1c(C)c2c(C)cc3ccccn3c-2c1C(=O)OC	?	10µM*	-13	-22%	-25%
C/C(=N\Nc1nc2ccccc2[nH]1)c1ccc2c(c1)OCO2	-13%	?	7	?	12µM*
NC(=O)C1CCN(C(=O)c2ccc3c(=O)n(Cc4ccco4)c(SCc4ccc([N+](=O)[O-])cc4)nc3c2)CC1	7%	2%	0	nt	nt
O=C(CN1C(=O)c2cccnc2Oc2ccc(Cl)cc21)Nc1ccccc1F	2%	-23%	70	nt	nt
CCOC(=O)NC1(NC(C)C)Oc2ccccc2O1	-18%	-16%	14	-19%	13%
O=C(CCc1ccncc1)NC1CCCc2c1cnn2-c1ccc(F)cc1F (configuration not stated)	?	13µM*	-73*	-21%[46.1 µM]	?
COc1ccc2[nH]c(=O)c(CN(CCN3CCCC3)C(=O)Nc3ccccc3Cl)cc2c1	-15%	-24%	-88*	-10%	-26%
Cc1ccc(-c2ccnc(-n3ncc(C(=O)NC[C@@H]4CCCN5CCCC[C@H]45)c3C3CC3)n2)o1	-11%	nt	nt	nt	nt
O=S(=O)(NCc1ccccc1Cl)c1ccc(N2CCCCS2(=O)=O)cc1	0%	nt	?	-1%[46.1 µM]	nt
COc1cc(/C=C\C(=O)NCc2ccc3c(c2)cc(C)n3C)cc(OC)c1OC	?	5%[8.37 µM]	12	?	5.2µM*
CC(C)C(=O)NCC(c1ccc2c(c1)OCO2)N1CCN(c2ccccc2F)CC1 (configuration not stated)	-12%	nt	4	-2%[46.1 µM]	nt
COc1ccc2c(c1)C(C(Nc1ccccc1)c1ccc(Cl)cc1)C(=O)N2C (configuration not stated)	nt	nt	18	nt	nt
CC(=O)c1ccc(S(=O)(=O)Oc2ccc(-c3ccc(C(=O)O)cc3)cc2)cc1	-8%	22%	-1	12%[46.1 µM]	-8%[46.1 µM]
CC(C)S(=O)(=O)c1oc(-c2cccs2)nc1S(=O)(=O)c1ccc(F)cc1	22µM*	nt	-102*	?	?
Cc1ccc2cc(CN(CCN(C)C)C(=O)Nc3ccc(Cl)cc3)c(=O)[nH]c2c1	14%	6.3µM*	-1	?	?
O=C(N/C(=C/c1ccc(Br)cc1)C(=O)N1CCOCC1)c1cccs1	22%	4%	-62*	18%	0%[46.1 µM]
Cc1cc(C)c(Cn2c3ccccc3c3cnn(CC(=O)NC4CCC(C)CC4)c(=O)c32)c(C)c1 (configuration not stated)	0%	nt	-3	-9%[46.1 µM]	12%[46.1 µM]
C/C(=N\NC(=O)CNc1cccc(C)c1)c1ccc(Br)s1	9%	?	-62*	-19%	7%
COc1ccc(C=CC(=O)c2c(OC)cc(OC)c(OC)c2O)cc1	18µM*	-26%	0	-25%	?
O=c1[nH]c(CN2CCN(c3ccc(O)cc3)CC2)nc2scc(-c3ccc(Cl)cc3)c12	-29%	6.3µM*	?	nt	nt
c1ccc2c(c1)[nH]c1c(N3CCC4(CC3)OCCO4)ncnc12	?	7.1µM*	nt	?	?
COc1ccc(Oc2nc(-c3ccccn3)ncc2OC)cc1	-6%	?	-25	?	2%[46.1 µM]
COC(=O)C1=C(C)N(Cc2ccc(C(F)(F)F)cc2)C(=NCc2ccccc2)NC1c1ccccc1 (configuration not stated)	nt	nt	-92*	nt	nt
COc1ccc(C(=O)NNC(=S)NC(=O)/C=C/c2cccs2)cc1	-19%	?	-7	-18%[46.1 µM]	7%[46.1 µM]
SMILES	FMDV antiviral	HCV inh	HCMV antiviral	LASV entry inh	Marburg entry inh
CCNC(=O)C1(C)CCCN(Cc2ccc3ccccc3c2Br)C1 (configuration not stated)	28%	nt	-26	nt	nt
CC[C@]12c3[nH]c4ccccc4c3CCN1C(=O)C(CC(=O)NCc1ccco1)C[C@@H]2C(=O)N1CCN(C(=O)c2ccco2)CC1 (some centres not stated)	-15%	5%	20	nt	nt
COc1ccc(-c2csc3ncnc(Sc4nnnn4C)c23)cc1	?	nt	-92*	nt	nt
Fc1ccc(-c2csc(N3CCOCC3)n2)cc1	18%	?	38	5%[46.1 µM]	?
CCS(=O)(=O)c1oc(-c2ccc(F)cc2)nc1S(=O)(=O)c1ccc(Br)cc1	14µM*	nt	-99*	?	?
CN(C)S(=O)(=O)c1cccc(NC(=O)CSc2cccc3cccnc23)c1	59%	?	-101*	-20%	?
OC(COCC(F)(F)C(F)(F)C(F)(F)C(F)F)Cn1c2ccc(Cl)cc2c2cc(Cl)ccc21 (configuration not stated)	?	3.2µM*	nt	?	?
O=[N+]([O-])c1ccc(NNC(=S)Nc2ccc(F)cc2)cc1	0%	?	-99*	?	?
CCc1ccc(NC(=O)CCCOc2cc(=O)n(C)c3ccccc23)cc1	1%	nt	-98*	nt	nt
COc1ccc(C(=O)c2c(C)oc3ccc(O)c(CN4CCOCC4)c23)cc1	17%	-28%	-34	?	21µM*
COc1ccc(N=C2C(=Nc3ccc(OC)cc3)N(c3ccc(N(C)C)cc3)C(=S)N2c2ccc(OC)cc2)cc1	16%	1.1µM*	15	-5%	?
Cn1nnnc1Sc1ncnc2scc(-c3cccc(Br)c3)c12	-96%	nt	-18	nt	nt
Cc1cccc(CNc2ncncc2-c2cccnc2)c1	-2%	nt	nt	nt	nt
COc1cc(OC)cc(-c2cc3nc(C)cc(N4CCN(C(=O)c5ccco5)CC4)n3n2)c1	nt	nt	nt	nt	-6%
CCCCCNC(=O)Cn1c(=O)c2c(ncn2CC(C)C)n(Cc2ccccc2)c1=O	-6%	-12%	10	-6%[46.1 µM]	5%[46.1 µM]
OCCCNc1c2ccccc2nc2ccccc12	-10%	11µM*	-102*	?	7.1µM*
CCc1c(C(=O)NC2CCCc3ccccc32)[nH]c(C)c1C(C)=O (configuration not stated)	22%	5%	-83*	nt	nt
CCOC(=O)C1CCN(C(=O)c2oc3ccc(S(=O)(=O)N4CC(C)CC(C)C4)cc3c2C)CC1 (configuration not stated)	-29%	4.5µM*	-33	-25%	?
Cc1ccc(-c2cc(C(=O)NCc3cnn(C)c3C)c3cc(Br)ccc3n2)cc1	2%	?	60	13%[46.1 µM]	18%[46.1 µM]
Cc1c(C(=O)NCc2ccc(Cl)c(Cl)c2)sc(=O)n1Cc1ccc(S(=O)(=O)N(C)C)cc1	22µM*	nt	-16	nt	nt
